Experimental data as given in PubChem BioAssay (Tox21).
Results filed as inconclusive are left out. Unmarked numbers belong to inactive results. Calls of active or inactive are those of the source. The call rests on the fitted dose curve.

Test: qHTS assay to identify small molecule agonists or antagonists of the thyroid stimulating hormone receptor (TSHR) signaling pathway - wild type cell line counter screen (AID 1259384)
Conditions: HEK293 wild type, cAMP HTRF counter-screen; series mostly up to 92.4 µM; cAMP activity change: at the top concentration
Source text: U.S. Tox21 Program National Center for Advancing Translational Sciences [NCATS] NIH Chemical Genomics Center [NCGC] U.S. Environmental Protection Agency [EPA] National Institutes of Environmental Health Sciences [NIEHS] National Toxicology Program [NTP] U.S. Food and Drug Administration [FDA] Tox21 Assay Overview: TSHR is the receptor for thyrotropin (thyroid stimulating hormone or TSH), a member of the glycoprotein hormone family. TSH is released by the anterior pituitary gland and is the main regulator of thyroid gland growth and development. Upon binding circulating thyrotropin, a G-protein signal cascade activates adenylyl cyclase and […] cAMP concentration is increased. cAMP is a key second messenger involved extensively in cellular signal transduction pathways associated with the majority of G-protein coupled receptors (GPCRs). The activation of these GPCRs by neurotransmitters, lipids, nucleotides, peptides and hormones results in the activation or the inhibition of plasma membrane-bound adenylate cyclase through heterotrimeric G-proteins. A cell-based TSHR-Hek293 assay can be used to identify TSHR agonists. To eliminate the false positive compounds identified from screening a cell-based TSHR-Hek293 cell line, cAMP assay in a wild type Hek293 cells was used as a counter screening.
Tox21 Assay Protocol Summary: Hek293 cells (wild type) were dispensed at 800 cells/4 uL/well in 1536-well white plates using a Multidrop dispenser. After the assay plates were incubated at a 37 C/5% CO2 incubator for 18 hrs, 23 nL of compounds dissolved in DMSO, positive controls or DMSO only was transferred to the assay plate by a pin tool, followed by 1 ul medium containing Ro20-1724. After 30 min of incubation at room temperature, 2.5 ul/well of cAMP-d2 and 2.5 ul/well of anti-cAMP-cryptate were added respectively into the assay plates using a Flying Reagent Dispenser. The plates were incubated at room temperature for 1 hr. The fluorescence intensity in the plates was measured using an Envision plate reader. Each test compound was measured at 15 concentrations and in triplicates.
On the % scale 0 is the no-effect control and ±100 the full control effect; potency means the concentration at half of the fitted maximal effect.

Compared with `CCOP(=S)(OCC)SC(CCl)N1C(=O)c2ccccc2C1=O` (stereo not given), `CCOP(=O)(Sc1ccccc1)Sc1ccccc1` is lower in “cAMP activity change” value: 2.95% for the first, 1.35% for the second.

Going from `BrCCCBr` to `C=CCBr`, the “cAMP activity change” value falls from 5.6% to 0.785%.

Compared with `Nc1nc(N)nc(Cl)n1`, `COP(=S)(OC)Oc1nc(Cl)c(Cl)cc1Cl` is higher in “cAMP activity change” value: -1.6% for the first, 2.62% for the second.

Compared with `CCOP(=S)(OCC)Oc1cc(C)nc(N(CC)CC)n1`, `CCOP(=O)(OCC)Oc1cc(C)nc(C(C)C)n1` is higher in “cAMP activity change” value: 0.057% for the first, 5.56% for the second.

First: N#CSCc1ccccc1
Second: Cc1cc(C2CC2)nc(Nc2ccccc2)n1
The “cAMP activity change” value of the first is lower: -0.0379% for the first, 3.84% for the second.

Going from `Cc1ccccc1OP(=O)(Oc1ccccc1C)Oc1ccccc1C` to `Brc1ccc(Oc2ccc(Br)cc2Br)c(Br)c1`, the “cAMP activity change” value falls from 0.528% to -4.07%.

Compared with `CCOC(=O)CCN(SN(C)C(=O)Oc1cccc2c1OC(C)(C)C2)C(C)C`, `CC(Cc1ccc2c(c1)OCO2)NO` (stereo not given) is lower in “cAMP activity change” value: 1.03% for the first, -9.65% for the second.

Compared with `C=CCOC(=O)c1ccccc1N`, `CCN(CC)CCc1c[nH]c2ccccc12` is lower in “cAMP activity change” value: 7.47% for the first, -5.15% for the second.

Compared with `CNC(=O)/C=C(\C)OP(=O)(OC)OC`, `COP(=O)(OC)O/C(=C\Cl)c1cc(Cl)c(Cl)cc1Cl` is lower in “cAMP activity change” value: 6.91% for the first, 1.76% for the second.

Going from `COc1cnc(OC)n2nc(NS(=O)(=O)c3c(OCC(F)F)cccc3C(F)(F)F)nc12` to `COc1ccc2c(c1OC)C(=O)O[C@@H]2[C@H]1c2cc3c(cc2CCN1C)OCO3`, the “cAMP activity change” value rises from -0.785% to 0.785%.

Compared with `Cc1c([N+](=O)[O-])c(C)c([N+](=O)[O-])c(C(C)(C)C)c1[N+](=O)[O-]`, `O=[N+]([O-])[O-].[Tl+]` is higher in “cAMP activity change” value: -0.367% for the first, -0.208% for the second.

First: c1csc(-c2ccc(-c3cccs3)s2)c1
Second: C[C@H]1[C@H](c2ccc(Cl)cc2)SC(=O)N1C(=O)NC1CCCCC1
The “cAMP activity change” value of the first is lower: -6.48% for the first, -1.12% for the second.

First: N#Cc1ccc(N(CC(N)=O)CC(F)(F)F)cc1C(F)(F)F
Second: CCC1COC(Cn2cncn2)(c2ccc(Cl)cc2Cl)O1 (stereo not given)
The “cAMP activity change” value of the first is higher: -0.134% for the first, -2.56% for the second.

First: C#CC1(O)CCCCC1
Second: Clc1ccc(C2(Cn3cncn3)OCCO2)c(Cl)c1
The “cAMP activity change” value of the first is lower: -2.41% for the first, 0.968% for the second.

With `CCC(C)Br` (stereo not given) the “cAMP activity change” value was -6.25%.

In the case of `Fc1ccc(C(OCCN2CCN(CCCc3ccccc3)CC2)c2ccc(F)cc2)cc1`, the “cAMP activity change” value is reported as 2.61% [at 42.5 µM, stronger effect = higher value].
With `CN1CCc2cc(Cl)c(O)cc2[C@H]2c3ccccc3CC[C@@H]21` the “cAMP activity change” value was 0.228% [at 42.5 µM, stronger effect = higher value].
In the case of `C[C@]12CC[C@H]3[C@@H](CCC4=CC(=O)CC[C@@H]43)[C@@H]1CC[C@@H]2OC(=O)CCc1ccco1`, the “cAMP activity change” value is reported as 4.83% [at 42.5 µM, stronger effect = higher value].
With `C[N+]1(C)[C@@H]2CC[C@H]1CC(OC(=O)C(CO)c1ccccc1)C2` (stereo not given in full) the “cAMP activity change” value was -1.99% [at 42.5 µM, stronger effect = higher value].
In the case of `C[C@@H]1CC2=CC(=O)CC[C@@H]2[C@H]2CC[C@@]3(C)[C@@H](CC[C@]3(C)O)[C@@H]21`, the “cAMP activity change” value is reported as 1.17% [at 42.5 µM, stronger effect = higher value].
In the case of `Cc1ccc([N+](=O)[O-])[c]2c1[O][Hg]2`, the “cAMP activity change” value is reported as 9.02% [at 42.5 µM, stronger effect = higher value].
In the case of `Nc1ccc(Cl)cc1C(=O)c1ccccc1F`, the “cAMP activity change” value is reported as -1.6% [at 42.5 µM, stronger effect = higher value].
For `O=c1[nH]c2cc(Cl)ccc2n1C1CCNCC1`, the “cAMP activity change” value was -5.29% [at 42.5 µM, stronger effect = higher value].

With `CC(O)C(=O)[O][Hg][c]1ccccc1` (stereo not given) the Potency was 5.66 µM (active).
In the case of `C[C@]12C/C(=C/O)C(=O)C[C@@H]1CC[C@@H]1[C@@H]2CC[C@@]2(C)[C@H]1CC[C@]2(C)O`, the Potency is reported as “inactive”.
In the case of `O=S1OCC2C(CO1)C1(Cl)C(Cl)=C(Cl)C2(Cl)C1(Cl)Cl` (stereo not given), the Potency is reported as “inactive”.
